From the supplement of paper PMC11732987, “Enantioselective OTUD7B fragment discovery through chemoproteomics screening and high-throughput optimisation” (Communications Chemistry, 2025)

How the values were obtained:
Assay in all cases: log2 ratio of Biotin-Ahx-Ub-VS probe labelling (fragment/DMSO); higher = less target engagement (more negative = stronger competition), active = hit call of the paper (q ≤ 0.05, log2 ratio ≤ -1)
Settings in all cases: compound concentration: 200 uM; treatment time: 3 h
USP19 = target: T1, USP19 (UniProt O94966)
T1 sequence (whole entry): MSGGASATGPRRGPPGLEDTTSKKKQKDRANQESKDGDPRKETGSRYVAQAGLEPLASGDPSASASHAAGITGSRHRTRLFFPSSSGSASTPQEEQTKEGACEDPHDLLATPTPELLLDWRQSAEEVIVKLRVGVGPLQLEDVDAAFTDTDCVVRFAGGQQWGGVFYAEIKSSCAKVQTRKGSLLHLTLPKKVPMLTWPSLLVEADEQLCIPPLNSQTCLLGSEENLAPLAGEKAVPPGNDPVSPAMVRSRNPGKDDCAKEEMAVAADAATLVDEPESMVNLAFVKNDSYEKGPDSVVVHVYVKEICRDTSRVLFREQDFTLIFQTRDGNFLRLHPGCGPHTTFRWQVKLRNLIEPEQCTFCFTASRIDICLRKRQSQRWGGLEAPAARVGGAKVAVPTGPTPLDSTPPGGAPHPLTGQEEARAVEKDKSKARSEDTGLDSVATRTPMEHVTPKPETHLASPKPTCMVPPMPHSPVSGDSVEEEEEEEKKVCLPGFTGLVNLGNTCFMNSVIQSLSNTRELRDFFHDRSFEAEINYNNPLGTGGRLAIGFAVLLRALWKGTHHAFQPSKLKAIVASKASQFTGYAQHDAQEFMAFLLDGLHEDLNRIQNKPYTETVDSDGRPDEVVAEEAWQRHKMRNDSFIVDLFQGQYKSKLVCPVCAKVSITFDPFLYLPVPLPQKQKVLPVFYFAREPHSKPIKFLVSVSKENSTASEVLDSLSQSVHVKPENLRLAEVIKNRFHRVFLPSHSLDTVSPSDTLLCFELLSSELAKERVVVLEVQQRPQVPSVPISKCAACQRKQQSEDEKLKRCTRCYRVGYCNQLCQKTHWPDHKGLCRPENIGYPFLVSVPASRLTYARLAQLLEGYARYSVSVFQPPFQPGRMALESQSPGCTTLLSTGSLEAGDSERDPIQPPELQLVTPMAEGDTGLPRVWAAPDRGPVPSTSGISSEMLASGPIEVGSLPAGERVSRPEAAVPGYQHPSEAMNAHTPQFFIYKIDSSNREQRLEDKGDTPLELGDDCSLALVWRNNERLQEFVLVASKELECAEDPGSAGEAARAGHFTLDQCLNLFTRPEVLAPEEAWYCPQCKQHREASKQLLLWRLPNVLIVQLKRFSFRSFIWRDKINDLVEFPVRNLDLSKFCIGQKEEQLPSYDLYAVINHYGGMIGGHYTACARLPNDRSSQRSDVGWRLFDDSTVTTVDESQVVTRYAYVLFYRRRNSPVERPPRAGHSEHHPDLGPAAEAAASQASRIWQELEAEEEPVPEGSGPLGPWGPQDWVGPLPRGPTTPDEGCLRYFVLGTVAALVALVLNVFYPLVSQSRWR
Summary of the method: (§1)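 Labelled DUBs were enriched with NeutrAvidin, digested with LysC and trypsin, and run by diaPASEF LC-MS/MS. The labelling used Biotin-Ahx-Ub-VS at 0.5 µM final for 1 h on HEK293T lysate (495 µg per sample) previously treated in triplicate with fragment at 200 µM or vehicle for 3 h. Values are average log2 fragment/vehicle ratios by unpaired t-test on global-median-normalised Spectronaut quantities of proteins with ≥2 unique peptides.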

USP22 = target: T2, USP22 (UniProt Q9UPT9)
T2 sequence (whole entry): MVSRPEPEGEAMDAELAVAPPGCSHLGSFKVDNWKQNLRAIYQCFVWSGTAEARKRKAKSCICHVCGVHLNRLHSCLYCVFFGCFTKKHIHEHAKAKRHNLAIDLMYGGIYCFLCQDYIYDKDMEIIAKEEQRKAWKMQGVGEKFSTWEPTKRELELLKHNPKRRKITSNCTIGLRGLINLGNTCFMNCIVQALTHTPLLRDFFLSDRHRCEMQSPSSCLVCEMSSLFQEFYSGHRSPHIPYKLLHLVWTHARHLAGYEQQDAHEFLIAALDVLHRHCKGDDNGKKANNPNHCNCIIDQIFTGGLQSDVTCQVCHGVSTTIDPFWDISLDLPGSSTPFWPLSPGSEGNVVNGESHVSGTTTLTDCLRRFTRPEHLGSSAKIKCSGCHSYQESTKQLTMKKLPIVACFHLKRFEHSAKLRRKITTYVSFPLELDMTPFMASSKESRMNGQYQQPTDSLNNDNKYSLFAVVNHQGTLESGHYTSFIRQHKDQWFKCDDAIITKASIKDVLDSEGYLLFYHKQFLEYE
Summary of the method: as §1

USP24 = USP24 (UniProt Q9UPU5)
Summary of the method: as §1

USP25 = target: T3, USP25 (UniProt Q9UHP3)
T3 sequence (whole entry): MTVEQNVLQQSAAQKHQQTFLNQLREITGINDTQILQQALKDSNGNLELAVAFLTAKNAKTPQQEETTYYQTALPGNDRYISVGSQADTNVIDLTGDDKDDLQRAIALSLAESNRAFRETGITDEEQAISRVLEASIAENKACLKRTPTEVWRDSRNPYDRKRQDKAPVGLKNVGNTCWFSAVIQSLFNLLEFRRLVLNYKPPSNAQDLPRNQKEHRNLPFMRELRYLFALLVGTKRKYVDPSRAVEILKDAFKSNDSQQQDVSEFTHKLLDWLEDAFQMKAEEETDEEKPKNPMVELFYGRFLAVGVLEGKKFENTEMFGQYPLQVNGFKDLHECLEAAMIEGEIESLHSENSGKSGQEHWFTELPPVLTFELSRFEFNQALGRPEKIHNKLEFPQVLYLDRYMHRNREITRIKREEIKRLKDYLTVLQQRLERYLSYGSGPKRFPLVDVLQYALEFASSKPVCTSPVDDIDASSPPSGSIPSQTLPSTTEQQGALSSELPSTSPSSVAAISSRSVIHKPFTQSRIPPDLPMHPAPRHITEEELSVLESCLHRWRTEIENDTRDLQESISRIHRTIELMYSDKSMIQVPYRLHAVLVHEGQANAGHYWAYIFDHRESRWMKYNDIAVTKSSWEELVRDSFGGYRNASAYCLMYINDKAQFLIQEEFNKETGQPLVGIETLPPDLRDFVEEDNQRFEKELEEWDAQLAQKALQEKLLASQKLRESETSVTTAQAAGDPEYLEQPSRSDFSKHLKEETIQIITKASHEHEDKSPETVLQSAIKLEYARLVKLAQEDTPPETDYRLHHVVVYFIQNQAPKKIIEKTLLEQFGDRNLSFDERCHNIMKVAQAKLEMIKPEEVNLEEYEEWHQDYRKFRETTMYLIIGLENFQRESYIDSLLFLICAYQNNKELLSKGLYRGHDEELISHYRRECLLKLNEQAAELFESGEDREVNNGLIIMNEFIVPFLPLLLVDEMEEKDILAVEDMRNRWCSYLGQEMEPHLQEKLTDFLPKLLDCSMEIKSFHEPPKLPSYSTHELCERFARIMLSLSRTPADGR
Summary of the method: as §1

USP28 = target: T4, USP28 (UniProt Q96RU2)
T4 sequence (whole entry): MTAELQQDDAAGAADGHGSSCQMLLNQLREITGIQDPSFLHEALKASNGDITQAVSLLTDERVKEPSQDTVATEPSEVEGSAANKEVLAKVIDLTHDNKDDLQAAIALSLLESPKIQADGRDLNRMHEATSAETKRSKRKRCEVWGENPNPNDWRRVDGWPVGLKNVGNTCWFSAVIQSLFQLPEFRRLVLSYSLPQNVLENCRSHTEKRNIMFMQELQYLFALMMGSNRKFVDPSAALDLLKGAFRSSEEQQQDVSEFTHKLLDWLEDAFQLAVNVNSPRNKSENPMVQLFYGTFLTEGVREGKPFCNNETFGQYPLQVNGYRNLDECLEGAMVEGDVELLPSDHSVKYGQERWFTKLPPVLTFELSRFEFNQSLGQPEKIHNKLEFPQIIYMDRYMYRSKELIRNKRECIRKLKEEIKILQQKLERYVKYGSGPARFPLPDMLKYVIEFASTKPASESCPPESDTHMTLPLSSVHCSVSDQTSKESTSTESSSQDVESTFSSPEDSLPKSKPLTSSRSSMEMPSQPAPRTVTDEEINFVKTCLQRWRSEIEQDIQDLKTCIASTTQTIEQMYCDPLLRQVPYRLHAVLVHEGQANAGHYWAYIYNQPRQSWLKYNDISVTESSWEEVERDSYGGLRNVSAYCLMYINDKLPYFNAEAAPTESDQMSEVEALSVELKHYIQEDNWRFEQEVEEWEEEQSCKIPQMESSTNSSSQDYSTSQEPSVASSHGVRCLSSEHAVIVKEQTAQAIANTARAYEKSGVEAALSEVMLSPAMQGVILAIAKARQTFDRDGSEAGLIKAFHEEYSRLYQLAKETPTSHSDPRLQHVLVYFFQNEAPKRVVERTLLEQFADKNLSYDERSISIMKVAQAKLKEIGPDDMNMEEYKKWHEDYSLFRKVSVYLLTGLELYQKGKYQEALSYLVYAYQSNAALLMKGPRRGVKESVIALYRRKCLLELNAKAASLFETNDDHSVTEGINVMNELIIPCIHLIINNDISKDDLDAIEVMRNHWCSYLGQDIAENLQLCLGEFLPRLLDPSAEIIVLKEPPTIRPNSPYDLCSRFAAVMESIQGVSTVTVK
Summary of the method: as §1

Measured: log2 ratio of Biotin-Ahx-Ub-VS probe labelling

Chain of USP24 (Q9UPU5 whole entry): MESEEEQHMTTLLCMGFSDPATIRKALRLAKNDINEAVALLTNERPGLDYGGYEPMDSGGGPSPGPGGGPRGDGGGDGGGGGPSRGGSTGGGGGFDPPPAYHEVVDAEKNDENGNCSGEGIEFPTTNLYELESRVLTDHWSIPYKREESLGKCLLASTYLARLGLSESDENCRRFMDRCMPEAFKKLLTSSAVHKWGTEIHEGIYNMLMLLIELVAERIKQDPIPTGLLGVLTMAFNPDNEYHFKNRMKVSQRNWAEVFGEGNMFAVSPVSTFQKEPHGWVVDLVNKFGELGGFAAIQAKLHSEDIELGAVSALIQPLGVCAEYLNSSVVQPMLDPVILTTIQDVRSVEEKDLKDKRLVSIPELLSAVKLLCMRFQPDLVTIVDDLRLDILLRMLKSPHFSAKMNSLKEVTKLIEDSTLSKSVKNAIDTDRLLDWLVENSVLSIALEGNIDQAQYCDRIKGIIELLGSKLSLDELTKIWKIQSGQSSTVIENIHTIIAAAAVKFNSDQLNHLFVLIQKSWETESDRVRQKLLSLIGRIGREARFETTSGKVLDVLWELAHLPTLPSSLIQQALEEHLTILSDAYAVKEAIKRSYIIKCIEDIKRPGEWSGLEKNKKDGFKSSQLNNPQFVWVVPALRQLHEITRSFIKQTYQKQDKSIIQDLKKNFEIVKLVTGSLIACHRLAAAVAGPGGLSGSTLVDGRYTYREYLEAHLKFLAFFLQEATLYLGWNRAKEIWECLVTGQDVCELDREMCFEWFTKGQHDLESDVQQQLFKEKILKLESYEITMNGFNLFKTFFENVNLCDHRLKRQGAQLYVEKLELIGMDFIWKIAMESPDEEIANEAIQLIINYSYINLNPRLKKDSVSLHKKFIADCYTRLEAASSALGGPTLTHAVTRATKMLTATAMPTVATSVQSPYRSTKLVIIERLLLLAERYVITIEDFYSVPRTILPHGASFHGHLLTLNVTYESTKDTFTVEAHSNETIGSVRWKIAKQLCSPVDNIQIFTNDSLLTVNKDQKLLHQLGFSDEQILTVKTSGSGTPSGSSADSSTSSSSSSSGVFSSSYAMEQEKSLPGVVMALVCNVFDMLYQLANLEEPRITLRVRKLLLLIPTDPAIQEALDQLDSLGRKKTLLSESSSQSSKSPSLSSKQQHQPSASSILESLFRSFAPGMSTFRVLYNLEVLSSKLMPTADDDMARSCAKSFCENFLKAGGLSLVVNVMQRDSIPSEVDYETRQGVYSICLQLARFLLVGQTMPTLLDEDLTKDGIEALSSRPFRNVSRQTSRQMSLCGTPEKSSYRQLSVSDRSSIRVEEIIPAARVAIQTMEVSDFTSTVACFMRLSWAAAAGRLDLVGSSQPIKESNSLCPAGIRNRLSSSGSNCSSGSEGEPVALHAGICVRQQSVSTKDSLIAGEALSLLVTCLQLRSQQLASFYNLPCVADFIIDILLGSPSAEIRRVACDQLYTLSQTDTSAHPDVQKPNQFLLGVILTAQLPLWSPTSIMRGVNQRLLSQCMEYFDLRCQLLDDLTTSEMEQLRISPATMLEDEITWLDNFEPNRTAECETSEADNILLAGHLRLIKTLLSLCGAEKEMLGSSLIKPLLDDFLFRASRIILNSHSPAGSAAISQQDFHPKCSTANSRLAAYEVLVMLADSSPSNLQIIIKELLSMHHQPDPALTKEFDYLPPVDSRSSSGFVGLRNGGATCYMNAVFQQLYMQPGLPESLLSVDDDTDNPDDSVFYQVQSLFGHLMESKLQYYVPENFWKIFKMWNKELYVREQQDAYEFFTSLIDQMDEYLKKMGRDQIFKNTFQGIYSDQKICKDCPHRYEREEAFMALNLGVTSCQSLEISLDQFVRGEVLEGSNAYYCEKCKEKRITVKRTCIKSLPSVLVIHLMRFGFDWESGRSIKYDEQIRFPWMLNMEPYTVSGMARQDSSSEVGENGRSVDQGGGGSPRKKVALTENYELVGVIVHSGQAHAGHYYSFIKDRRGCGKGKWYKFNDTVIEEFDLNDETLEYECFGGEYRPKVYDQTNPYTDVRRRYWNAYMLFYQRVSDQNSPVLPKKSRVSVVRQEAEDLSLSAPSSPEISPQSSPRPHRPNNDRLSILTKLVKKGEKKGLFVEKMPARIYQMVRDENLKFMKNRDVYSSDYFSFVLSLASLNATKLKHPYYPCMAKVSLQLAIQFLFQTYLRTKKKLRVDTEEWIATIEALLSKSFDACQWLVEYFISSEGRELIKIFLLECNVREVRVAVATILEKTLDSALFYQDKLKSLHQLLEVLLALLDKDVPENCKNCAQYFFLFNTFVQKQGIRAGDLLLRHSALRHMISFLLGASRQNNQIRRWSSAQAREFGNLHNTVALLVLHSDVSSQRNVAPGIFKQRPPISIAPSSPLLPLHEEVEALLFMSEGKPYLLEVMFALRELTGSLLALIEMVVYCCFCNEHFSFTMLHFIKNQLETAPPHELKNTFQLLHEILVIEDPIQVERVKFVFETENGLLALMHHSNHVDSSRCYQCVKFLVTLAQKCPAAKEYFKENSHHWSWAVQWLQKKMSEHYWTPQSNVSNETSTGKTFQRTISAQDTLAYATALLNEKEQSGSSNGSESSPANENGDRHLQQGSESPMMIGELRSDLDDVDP

O=C(CCl)N1CCC[C@@H]1c1ccon1
inactive: USP19 -0.377 | USP22 -0.153 | USP24 -0.653 | USP25 -0.618 | USP28 -0.64
